Test results reported in PubChem BioAssay AID488815 (Broad Institute, 2010).
Measured potencies and affinities stand elsewhere. Records with an inconclusive call do not appear. The source made the active and inactive calls. The rule behind the calls is not given here.

What follows are compounds tested against CAAX prenyl protease 1 (Saccharomyces cerevisiae (strain ATCC 204508 / S288c)) (UniProt P47154) (assay: Ste24 protease inhibitors, dose response, biochemical, S. cerevisiae, plate reader, cherry-pick (AID 488815;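 note: 0% = neutral control wells and -100% = no enzyme wells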)). Conditions: yeast Ste24 protease activity; series mostly up to 10 µM; activity change, negative = inhibition: at the top concentration.
Sequence of CAAX prenyl protease 1 (Saccharomyces cerevisiae (strain ATCC 204508 / S288c)) (P47154 whole entry, looked up): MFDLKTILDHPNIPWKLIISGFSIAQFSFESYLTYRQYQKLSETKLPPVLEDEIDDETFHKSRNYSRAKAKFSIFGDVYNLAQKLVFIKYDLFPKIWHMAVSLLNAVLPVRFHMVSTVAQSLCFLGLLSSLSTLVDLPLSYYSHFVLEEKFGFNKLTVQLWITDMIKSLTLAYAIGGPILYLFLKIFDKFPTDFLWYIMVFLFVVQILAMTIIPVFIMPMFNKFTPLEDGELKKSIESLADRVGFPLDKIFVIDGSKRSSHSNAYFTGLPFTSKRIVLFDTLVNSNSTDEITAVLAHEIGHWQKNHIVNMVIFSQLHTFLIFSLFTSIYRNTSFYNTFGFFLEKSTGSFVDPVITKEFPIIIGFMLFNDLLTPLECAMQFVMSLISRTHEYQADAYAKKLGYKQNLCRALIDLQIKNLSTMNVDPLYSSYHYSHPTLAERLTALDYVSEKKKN

Activity change, negative = inhibition, inactive:
COc1ccc(C2CC(c3ccccc3)=NN2C(=O)c2ccc(Cl)c([N+](=O)[O-])c2)cc1 (centres undefined) 3.76%
CC(C)NCC(O)COCCOc1ccc(Br)cc1 (centres undefined) 35.7%
CCOc1ccc(N(CC(=O)NC2CC3CCC2C3)S(=O)(=O)c2ccccc2)cc1 (centres undefined) 22.7%
COc1cccc(-c2cc(C(F)(F)F)n3ncc(S(=O)(=O)c4ccccc4)c3n2)c1 9.25%
COc1ccc(-n2c(SCc3ccc([N+](=O)[O-])cc3)nnc2-c2ccc(C)cc2)cc1 -0.524%
CN1c2ccc(C=O)c3c(C=O)ccc(c23)N(C)C1(C)C 16.1%
COc1ccc(/C=N/NC(=O)c2ccc(Cl)cc2)cc1COC(C)=O 28.9%
CCn1c(COc2cccc(C)c2)nnc1SCC(=O)NC1CCCC1 18.5%
CCn1cc(/C=C(\NC(=O)c2ccccc2)C(=O)N2CCOCC2)c2ccccc21 -6.81%
Nc1nnnn1/N=C/c1ccccc1OCc1ccc(Cl)cc1Cl 15.2%
CCn1c(C)nc2c(=O)oc3ccccc3c21 4.3%
CCCOc1ccccc1C(=O)NCCCC(=O)O 0.511%
O=C1NC2(C=Cc3c(ccc4ccccc34)O2)Oc2ccccc21 (centres undefined) 2.33%
CN1CCN(C(=S)NC(=O)c2ccccc2Cl)CC1 12.7%
CCOc1ccc(-c2c(C(=O)N/N=C/c3cccs3)nnn2-c2nonc2N)cc1 20.5%
Cc1nc2c(C)cccn2c(=O)c1NC(=O)COc1ccccc1 -175%
COc1ccccc1NC(=O)CN(c1ccc(C23CC4CC(CC(C4)C2)C3)cc1)S(C)(=O)=O 4.28%
CC(=O)N[C@@H](C)c1nc2ccccc2n1CCCN1CCN(c2nc(-c3ccc(C)cc3)cs2)CC1 -6%
Cc1cc2cc(C(=O)N3CCc4c([nH]c5ccccc45)C3c3ccccn3)ccc2o1 (centres undefined) -6.72%
CCCCCCCCNC(C)C(O)c1ccc(SC(C)C)cc1 (centres undefined) 19.5%
N#Cc1c(OCC(=O)c2ccccc2)nc2c(c1-c1ccco1)CCc1ccccc1-2 16.6%
Cn1c(CN2CCOCC2)c(C#N)c2ccccc21 36.1%
CN(C)CCN(C(=O)c1ccc2ccccc2c1)c1nc2ccc(F)cc2s1 41.2%
CC(C)c1c(C(=O)N/N=C/c2cccc3ccccc23)nnn1-c1nonc1N 11.6%
COc1nc(-c2ccccc2)ccc1-c1noc(-c2ccccc2F)n1 1.66%
Cc1cccc(NS(=O)(=O)c2ccc(C)c(C(=O)OCC(=O)Nc3cc(C)on3)c2)c1 6.86%
COCCN1C(=O)/C(=C/c2ccc(Oc3ccc([N+](=O)[O-])cn3)c(OC)c2)SC1=Nc1ccccc1 2.64%
CC(C)(C)OC(=O)N1CCC(c2cc(=O)n3[nH]cc(C(=O)Nc4ccc(F)c(Cl)c4)c3n2)CC1 -30.2%
Cc1ccc(C2(COC(=O)C(C)C)CO2)c(OC(=O)C(C)C)c1 (centres undefined) 38.2%
COc1ccc(CN2CCN(C(c3ccc(F)cc3)c3ccc(F)cc3)CC2)c(OC)c1OC 18.6%
COC(C/C=C/[C@H](O)[C@H](C)OCc1ccccc1)OC 37.1%
COc1ccc(Cc2nc3ccc(C(=O)N4CCCC4)cc3o2)cc1 7.28%
COc1ccc(S(=O)(=O)N(CC(=O)N2CCCC2)Cc2ccccc2)cc1 18.6%
Cc1cc(N)c2cc(NC(=O)/C=C/c3ccccc3Cl)ccc2n1 -21.1%
CN(C)S(=O)(=O)c1ccc(NC(=O)/C=C/c2ccccc2Cl)cc1 19.3%
COc1cc(-c2nc3ccccn3c2/N=C/c2cc(OC)c(OC)c(OC)c2)ccc1O -1.51%
O=C(Nc1ccc(F)cc1)Oc1ccccc1N1CCOCC1 15.4%
CCOC(=O)c1c(NC(=O)c2cccc(N3C(=O)CCC3=O)c2)sc(C)c1C 10.5%
CS(=O)(=O)Nc1ccccc1C(=O)NC1CC2CCC1C2 (centres undefined) 8.71%
